# Experimental data: PubChem BioAssay AID720603 (Broad Institute, 2013)
# Entries with a potency or affinity are not part of this list. Inconclusive results are not listed. The source made the active and inactive calls.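 The calls were made as follows: active = every test run gave an active call, each with a potency at or below twice the top valid dose; inconclusive = test runs disagree, or curve fits are weak or unclear; inactive = every test run inactive, including wrong-way signal.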
# Assay: cytotoxicity in mouse C2C12 myoblasts – cell-based, CellTiter-Glo ATP luminescence, 8/24/48 h, dry powder, cytotoxicity control for HRAS target identification, dose response (AID 720603)
structure (smiles),measurement,value
Cc1onc(C(=O)N2CCN(C(c3ccncc3)c3ccncc3)CC2)c1[N+](=O)[O-],outcome,inactive
